We go through 97 compounds from PubChem BioAssay AID651815 (National Center for Advancing Translational Sciences (NCATS), 2012).

The whole screen tested about 2,100 compounds, of which about 1,100 (52%) were called active. Not shown: some 29% with an inconclusive outcome. Calls follow the shape of the dose curve; as a rule, active = well fitted inhibition curve with a large enough effect; inconclusive = small, poorly fitted or top-dose-only effect; inactive = no such curve, though single readings can be large or run the other way. The set was probably picked from earlier hits. The list shows a part of the results.
Potency is read from the fitted curve at half-maximal effect.

For the experiment, the target named is DNA dC->dU-editing enzyme APOBEC-3F (Homo sapiens) (UniProt Q8IUX4). Nature of the experiment: qHTS for inhibitors of Vif-A3F interactions: Cherry picks counterscreen. Also: nearly all actives have a fitted effect of over 65% in size. As to conditions: HeLa A3F-eYFP/Vif cells, eYFP fluorescence, 24 h; series mostly up to 46.1 µM. An outline of the steps: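 Rescue of Vif-driven A3F-eYFP degradation read as cellular eYFP fluorescence after 24 h compound exposure (several concentrations) in stable HeLa cells; MG132 (2 mM stock) as positive control.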
DNA dC->dU-editing enzyme APOBEC-3F (Homo sapiens), sequence (Q8IUX4 whole entry, looked up): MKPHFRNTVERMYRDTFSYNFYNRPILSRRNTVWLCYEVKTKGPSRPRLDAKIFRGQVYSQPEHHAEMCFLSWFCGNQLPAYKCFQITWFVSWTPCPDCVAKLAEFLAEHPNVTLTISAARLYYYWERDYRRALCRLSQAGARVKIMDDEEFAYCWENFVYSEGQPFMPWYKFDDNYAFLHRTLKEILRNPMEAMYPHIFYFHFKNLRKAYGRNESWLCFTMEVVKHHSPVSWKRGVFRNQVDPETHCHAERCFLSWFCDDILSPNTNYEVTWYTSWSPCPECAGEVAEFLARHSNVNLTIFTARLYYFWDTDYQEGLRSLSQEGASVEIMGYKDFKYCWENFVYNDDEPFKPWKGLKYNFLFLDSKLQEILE
(In general: qHTS replaces the single test concentration by a dilution series.)
In the case of `C(=Cc1c[nH]c2ccccc12)c1nccc2ccccc12`, the Potency was 20.6 µM (active).

Regarding `CC(C)c1ccc(NC(=O)Nc2cnccn2)cc1`, the Potency is 17.7 µM (active).

For the compound `C=C(NC(=O)C(=C)NC(=O)c1csc(C2=NC3c4csc(n4)C4NC(=O)c5csc(n5)C(C(C)(O)C(C)O)NC(=O)C5CSC(=N5)/C(=C/C)NC(=O)C(C(C)O)NC(=O)c5csc(n5)C3(CC2)NC(=O)C(C)NC(=O)C(=C)NC(=O)C(=C)NC(=O)C(C(C)C)NC2C=Cc3c(C(C)O)cc(nc3C2O)C(=O)OC4C)n1)C(N)=O` (configuration not stated), the Potency is 5.59 µM (active).

For `CCOC(=O)Nc1ccc2nc(-c3cscn3)[nH]c2c1`, the Potency was 5.59 µM (active).

For the compound `Cc1cc(C)n(-c2nc3c(c(=O)[nH]c(=O)n3C)n2CC(O)COc2ccc(Cl)cc2Cl)n1` (configuration not stated), the Potency was 2.23 µM (active).

On to `COc1ccc(OC)c(NC(=O)Cn2cnc3onc(-c4ccc(Cl)cc4)c3c2=O)c1`, for which the Potency result is “inactive”.

Turning to `Cc1ccc(Cn2c(SCc3ccc(C(=O)NC4CCCC4)cc3)nc3ccncc32)cc1`, the Potency entry was “inactive”.

As for `Cc1cc(/C=C2\NC(=S)N(C)C2=O)ccc1N1CCCC1`, the Potency was 2.5 µM (active).

As for `N#CC1=C(N)Oc2cc(N)ccc2C1c1ccccc1F` (configuration not stated), the Potency was 4.98 µM (active).

Regarding `N#CCc1ccc(NC(=O)/C=C/c2ccc([N+](=O)[O-])o2)cc1`, the Potency was 11.6 µM (active).

For `Cc1ccc(/C=N/NC(=O)c2cc(-c3ccccc3)nc3ccccc23)o1`, the Potency is 14 µM (active).

In the case of `Cc1ccc(C(=O)c2cc([N+](=O)[O-])ccc2N2CCN(C)CC2)cc1`, the Potency is 4.98 µM (active).

On to `CC(C)(C)c1ccc(Oc2ccc(NC(=O)c3ccccc3C(=O)O)cn2)cc1`, for which the Potency entry is “inactive”.

For the compound `O=C1CC(c2ccccc2F)c2cc3c(cc2N1)CCC3` (configuration not stated), the Potency was 2.5 µM (active).

Regarding `Cc1ccc(/C=C2/CNC/C(=C/c3ccc(C)cc3)C2=O)cc1`, the Potency is 9.94 µM (active).

With `COc1ccc(C(=O)NC2CCCc3ccccc32)cc1[N+](=O)[O-]` (configuration not stated), the Potency is 8.86 µM (active).

Turning to `CN1C(=O)c2cccc(NCCCN3C(=O)c4ccccc4C3=O)c2C1=O`, the Potency was 18.4 µM (active).

In the case of `Cc1ccc(F)c(S(=O)(=O)NC(=O)C2(C)CCN2C(=O)Cc2ccc(Cl)cc2Cl)c1` (configuration not stated), the Potency result was “inactive”.

Regarding `COc1cc(/C=N/Nc2ccc(Cl)nn2)cc(OC)c1O`, the Potency result was “inactive”.

For the compound `CC1=C(n2nnc3ccccc32)C(c2ccccc2)C(C#N)=C(N)O1` (configuration not stated), the Potency result was “inactive”.

As to `CC1(C)Cc2ccccc2C2CC(O)C(=O)N21` (configuration not stated), the Potency was 18.4 µM (active).

As for `Cc1cc(N2CCCC2)ccc1/C=C1\NC(=S)N(C)C1=O`, the Potency was 2.91 µM (active).

In the case of `CC(=O)Nc1ccc(Nc2c3c4c(cccc4n(C)c2=O)C(=O)c2ccccc2-3)cc1`, the Potency result was “inactive”.

As to `Cc1cc(N)cc(C)c1-c1c(Br)cc(N)cc1Br`, the Potency was 12.5 µM (active).

Consider `CC(NC(=O)c1ccc(Nc2nc3ccccc3n3nnnc23)cc1)c1ccccc1` (configuration not stated), for which the Potency was 18.4 µM (active).

Consider `Fc1ccc(CNc2nc3ccccc3n3nnnc23)cc1`, for which the Potency is 11.6 µM (active).

`COc1cc(N2CCCC2)c(OC)cc1/C=C1/NC(=S)NC1=O`: the Potency was 1.58 µM (active).

As for `CN(C)S(=O)(=O)c1ccc(N2CCCC2)c(C(=O)N2CCN(S(=O)(=O)c3ccc(F)c(F)c3)CC2)c1`, the Potency entry is “inactive”.

With `Nc1cccc(CCc2nc3cc4ccccc4cc3[nH]2)c1`, the Potency was 4.44 µM (active).

As to `CCc1ccc(N=Nc2ccc(O)c3[nH]cnc23)cc1`, the Potency is 8.2 µM (active).

As to `CCN(CC)c1ccc(/C=N/NC(=O)c2ccco2)cc1`, the Potency was 6.27 µM (active).

Consider `CC(=O)Nc1ccc(S(=O)(=O)Nc2nc3ccccc3nc2Sc2nncn2C)cc1`, for which the Potency is 16.4 µM (active).

As for `O=C(Nc1ccccc1-c1nc2ccccc2[nH]1)c1ccc(N2C(=O)CCC2=O)cc1`, the Potency was 16.4 µM (active).

In the case of `O=C1[C@@H]2[C@@H](CN3CN(c4ccccc4)N=C(c4ccccc4)[C@@]23c2ccccc2)C(=O)N1c1ccccc1`, the Potency entry is “inactive”.

Regarding `CCOC(=O)c1ccc(N=Nc2c(C)c(C#N)c(O)[nH]c2=O)cc1`, the Potency entry was “inactive”.

For `CCn1c(CNC(=O)c2cc(OC)c(OC)c(OC)c2)cc2cc(C)ccc21`, the Potency result is “inactive”.

In the case of `CC(O)CN(CC(C)O)c1ccc2c(c1)Cc1cc([N+](=O)[O-])ccc1-2` (configuration not stated), the Potency was 2.31 µM (active).

With `CCN(CC)c1nc(C)c(C(=S)Nc2cc([N+](=O)[O-])ccc2Cl)s1`, the Potency entry was “inactive”.

As for `CC(=O)Nc1ccc(C2=CC(=O)C[C@H](c3ccc(Cl)cc3)C2)cc1`, the Potency is 20.6 µM (active).

Turning to `CCOc1cc(/C=C2\CCC/C(=C\c3cc(Cl)c(O)c(OCC)c3)C2=O)cc(Cl)c1O`, the Potency was 12.5 µM (active).

In the case of `CCS(=O)(=O)Nc1cccc(C2=NN(C(=O)c3ccco3)C(c3ccco3)C2)c1` (configuration not stated), the Potency was 11.2 µM (active).

Consider `COc1ccccc1CNC(=O)c1ccc(Nc2nc3ccccc3n3nnnc23)cc1`, for which the Potency is 23.1 µM (active).

Regarding `CN(NC(=O)c1ccccc1)c1nc2ccccc2nc1C(F)(F)F`, the Potency is 3.96 µM (active).

`CCOC(=O)C1C(=O)C=C(/C=C/c2ccc(N(C)C)cc2)CC1c1ccccc1` (configuration not stated): the Potency is 16.4 µM (active).

For the compound `C=CCOC(=O)C1=C(C)NC(C)=C(C(=O)OCC=C)C1c1cn(-c2ccccc2)nc1-c1ccco1`, the Potency result was “inactive”.

Consider `CCOC(=O)c1c(-c2ccc(OC)cc2)csc1/N=C/C1=C(O)CCCC1=O`, for which the Potency entry was “inactive”.

Regarding `COc1ccc(C2=NOC(C(=O)NCc3ccc(F)cc3)C2)cc1OC` (configuration not stated), the Potency was 5.59 µM (active).

As for `CC(=O)Nc1sc2c(c1-c1nc3ccccc3s1)CCN(C(C)C)C2`, the Potency was 3.26 µM (active).

Take `CCOC(=O)c1cc(-c2ccccc2C)n(CC2CC(c3ccc(OC)cc3)=NO2)n1` (configuration not stated): the Potency entry is “inactive”.

With `CCc1cc[n+](-c2nc3ccccc3nc2[N-]S(=O)(=O)c2ccc(Br)s2)cc1`, the Potency was 8.2 µM (active).

In the case of `O=c1oc2c3c4c(cc2c(C(F)(F)F)c1CCN1CCOCC1)CCCN4CCC3`, the Potency is 3.66 µM (active).

Take `CC[n+]1ccccc1/C=C1\Sc2ccc(C)cc2N1C`: the Potency was 20.6 µM (active).

With `O=C(N/N=C/c1cccc2ccccc12)c1cc2ccccc2o1`, the Potency was 7.9 µM (active).

`O=C1S/C(=C/c2ccc(N3CCOCC3)o2)C(=O)N1Cc1c(F)cccc1Cl`: the Potency is 2.23 µM (active).

On to `CN(C)c1ccc(/C=N/NC(=O)c2cc(-c3ccc4c(c3)OCO4)n[nH]2)cc1`, for which the Potency is 15.8 µM (active).

In the case of `COc1ccc(NS(=O)(=O)c2cc([N+](=O)[O-])ccc2N/N=C/c2c(C)[nH]c3ccccc23)cc1`, the Potency is 10.3 µM (active).

With `COc1ccc(NC(=O)C2(C)Cc3c(-c4cccc(C(N)=O)c4)ccnc3O2)cc1` (configuration not stated), the Potency was 6.27 µM (active).

`CCN(CC)C(=O)c1sc2nc(-c3cccs3)cc(-c3ccc(Cl)cc3)c2c1N`: the Potency was 14 µM (active).

In the case of `COc1ccc(C(=O)Nc2sc3c(c2C#N)CCN(C(C)=O)C3)cc1`, the Potency was 9.94 µM (active).

Consider `O=c1c(Cl)c2oc3ccccc3nc-2c2ccccc12`, for which the Potency was 16.4 µM (active).

Regarding `COc1cc2c(cc1OC)C(C)N(C(=O)c1cc(Cl)nc(Cl)c1)CC2` (configuration not stated), the Potency result is “inactive”.

Regarding `N#C/C(=C\c1ccc(Cl)cc1)c1nc2ncccc2[nH]1`, the Potency is 15.8 µM (active).

Take `CCOC(=O)c1csc(NC(=O)c2cc(-c3ccccn3)nc3ccccc23)n1`: the Potency result was “inactive”.

As for `O=C(COC(=O)C12CC3CC(CC(Cl)(C3)C1)C2)N1CCCCC1`, the Potency entry was “inactive”.

Turning to `Cc1cc(N(C)C)c(C)cc1/C=C/c1ccnc2ccccc12`, the Potency is 8.2 µM (active).

Consider `N#CC1=C(N)C(C#N)(C#N)[C@H](c2c(F)cccc2F)[C@H]2CC3(CC=C12)OCCO3`, for which the Potency is 16.4 µM (active).

For the compound `CC1=C/C(=C\C=C(C#N)C#N)N(C)c2ccccc21`, the Potency is 3.26 µM (active).

For `N#Cc1ccc(-c2cccnc2)nc1SCC(=O)c1ccccc1`, the Potency is 2.91 µM (active).

With `O=C(N=c1ccn(-c2nc3ccccc3nc2NS(=O)(=O)c2ccc(Cl)cc2)cc1)c1cccs1`, the Potency was 16.4 µM (active).

In the case of `CCN1/C(=C/c2ccc3ccccc3[n+]2CC)C=Cc2ccccc21`, the Potency entry was “inactive”.

Turning to `CCOC(=O)Nc1cc2c(c(N)n1)N=C(c1ccccc1)CN2`, the Potency is 0.116 µM (active).

For the compound `COc1ccccc1/C=N/NC(=S)Nc1cccnc1`, the Potency entry was “inactive”.

With `O=C1c2cccc3c(N4CCCCC4)ccc(c23)C(=O)N1CCO`, the Potency is 17.7 µM (active).

For `C=C(C)CNC(=S)N/N=C1\CCCCc2ccccc21`, the Potency result was “inactive”.

`CCc1ccc(NC(=O)c2sc3nc(C)c(C(=O)Nc4ccc(C)cc4C)c(-c4ccco4)c3c2N)cc1`: the Potency was 16.4 µM (active).

As for `Fc1cccc(F)c1/C=N/NC(=S)Nc1cccnc1`, the Potency result is “inactive”.

Take `O=C(NC1CCCCC1)c1cccc2c1C(=O)c1ccc(N3CCC(Cc4ccccc4)CC3)cc1S2(=O)=O`: the Potency was 15.8 µM (active).

`O=C(C[C@@H]1C/C=C/CC[C@H](Cc2ccc(F)cc2)C(=O)OC[C@@H](Cc2ccccc2)NC1=O)N[C@H](CO)Cc1ccccc1`: the Potency was 16.4 µM (active).

For `O=C(O)c1cccc(-c2ccc(/C=N/Nc3ccc([N+](=O)[O-])cc3)o2)c1`, the Potency was 18.4 µM (active).

Regarding `Cc1nn(-c2ccc(F)cc2)c(Cl)c1/C=C1\C(=O)Nc2ccccc21`, the Potency is 5.59 µM (active).

With `COCCCNC(=S)N/N=C/c1cccc(OC)c1O`, the Potency entry was “inactive”.

With `CCCNc1c(F)c(F)c2c(C)c3ccccc3nc2c1F`, the Potency is 15.8 µM (active).

`CCc1cccc2c(C(O)c3c[nH]c4ccccc34)c[nH]c12` (configuration not stated): the Potency is 20.6 µM (active).

As for `Nc1ccc(/C=C/c2cc(Cl)nc3ccccc23)cc1`, the Potency is 23.1 µM (active).

On to `COc1cc(/C=C(\C#N)c2nc3ccccc3[nH]2)ccc1OCc1ccccc1F`, for which the Potency was 16.4 µM (active).

Take `CCN(CC)c1ccc2cc(-c3nc4sc5c(c4c(=O)[nH]3)CCC(C(C)(C)C)C5)c(=O)oc2c1` (configuration not stated): the Potency entry is “inactive”.

As for `N#C/C(=C/c1ccc(N2CCOCC2)o1)C(=O)NC1CCCCC1`, the Potency was 18.4 µM (active).

`O=C(NNc1ncc(C(F)(F)F)cc1Cl)c1c(Cl)cccc1Cl`: the Potency was 4.44 µM (active).

With `COc1cc(C=C2C(=O)c3ccccc3C2=O)cc(OC)c1OC`, the Potency entry was “inactive”.

On to `C(=Cc1c[nH]c2ccccc12)c1ccc2ccccc2n1`, for which the Potency was 18.4 µM (active).

Regarding `CN(C)c1ccc2ccc3cccc4ccc1c2c34`, the Potency was 13 µM (active).

As for `Cc1sc2ncn(CC(=O)NCc3ccccc3)c(=O)c2c1C`, the Potency entry is “inactive”.

For the compound `Cc1ccnc(NC(=O)Nc2ccc3c(c2)N(C)C(=O)CS3)c1`, the Potency is 23.1 µM (active).

Take `NC(=O)c1ccccc1NC(=S)NC(=O)CCc1ccccc1`: the Potency is 9.94 µM (active).

With `Cc1cccc(N=C2NC(=O)/C(=C/c3cccn3C)S2)c1`, the Potency entry is “inactive”.

With `Cc1c(Cl)cccc1-c1ccc(/C=C(\C#N)c2nc3ccccc3[nH]2)o1`, the Potency is 16.4 µM (active).

With `COc1cc(OC)c(C2Nc3cccc4cccc(c34)N2)c(OC)c1`, the Potency entry is “inactive”.
